Screens deposited in PubChem by National Center for Advancing Translational Sciences (NCATS).
Most compounds without a hit are left out; they make up all but 11% or so of the library.
AmpC no deterg = qHTS Inhibitors of AmpC Beta-Lactamase (assay without detergent); actives 0.52% (n = 330,000); P00811; Potency, µM (series often up to 57.1 µM), inactives show top-dose activity change, negative = inhibition, hits mostly inhibitors; AID 485341, 2010; AmpC nitrocefin hydrolysis, absorbance 480 nm, 0.0001% Triton;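 further: plate controls were no compound for no effect and no enzyme for full effect; nearly all actives have a fitted effect of over 20% in size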
Target sequence (P00811 whole entry, looked up): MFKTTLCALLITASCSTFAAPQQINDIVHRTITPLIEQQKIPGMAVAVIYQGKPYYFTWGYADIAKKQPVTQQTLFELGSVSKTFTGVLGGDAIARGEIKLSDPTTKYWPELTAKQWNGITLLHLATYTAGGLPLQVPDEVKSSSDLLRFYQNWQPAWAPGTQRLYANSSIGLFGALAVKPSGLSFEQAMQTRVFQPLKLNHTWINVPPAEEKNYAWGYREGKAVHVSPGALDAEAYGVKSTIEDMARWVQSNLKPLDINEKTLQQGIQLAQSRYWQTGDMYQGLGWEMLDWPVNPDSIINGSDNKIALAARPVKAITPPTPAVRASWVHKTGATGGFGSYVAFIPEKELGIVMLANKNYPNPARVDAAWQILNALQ
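20 mM phosphate pH 7.0 + 0.01% (detergent screen) or 0.0001% Triton X-100; 5.3 nM AmpC reagent; cpd preinc 15 min RT; nitrocefin (800 uM stock) to start; A480 q20 s × 4 min; Activity was normalised to no-enzyme and no-compound control wells.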
AmpC detergent = qHTS Inhibitors of AmpC Beta-Lactamase (assay with detergent). P00811. AmpC hydrolysis of nitrocefin, absorbance 480 nm, 0.01% Triton. Potency, µM (titrated, usually from 114 µM), inactives show top-dose activity change, negative = inhibition, actives largely listed as inhibitors. actives 0.041% (n = 370,000);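 further: 0% = no-compound wells and -100% = no-enzyme wells; nearly all actives have a fitted effect of over 25% in size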
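20 mM phosphate pH 7.0 + 0.01% (detergent screen) or 0.0001% Triton X-100; 5.3 nM AmpC reagent; cpd preinc 15 min RT; nitrocefin (800 uM stock) to start; A480 q20 s × 4 min; Activity was normalised to no-enzyme and no-compound control wells.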
Pf growth 96h = Primary qHTS for delayed death inhibitors of the malarial parasite plastid, 96 hour incubation | P. falciparum luciferase reporter growth, 96 h | Potency, µM (top dose mostly 28.7 µM), for inactives: at the top dose activity change, negative = inhibition, actives largely listed as inhibitors | actives 6.9% (n = 320,000) | AID 504834, 2011
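Erythrocytes infected with luciferase-expressing P. falciparum were dispensed at 2% hematocrit and 0.05% parasitemia (final), then incubated with compounds 96 hours at 37 C in 5% CO2. Luminescence after detection reagent addition reported growth.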
HCV inhibitor = qHTS Assay for Inhibitors of Hepatitis C Virus (HCV) | Potency, µM (series often up to 41.8 µM), without a hit: at the top dose activity change, negative = inhibition, usual class: inhibitors | AID 651820, 2012 | actives 3.4% (n = 340,000) | Huh7.5.1 HCVcc-Cre infection, luciferase reporter, 44 h
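Cells (1,000/well) were plated 4 h before compound, then infected with HCVcc-Cre virus (~0.5 moi). After 44 h further culture, infection was read as luciferase luminescence following a 15 min substrate incubation at room temperature.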
Pf growth 48h = Primary qHTS for delayed death inhibitors of the malarial parasite plastid, 48 hour incubation; P. falciparum luciferase growth in erythrocytes, 48 h; Potency, µM (series often up to 28.7 µM), for inactives: top-dose activity change, negative = inhibition, most hits filed as inhibitors; actives 5.9% (n = 310,000); AID 504832, 2011
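Luminescence readout; reporter = integrated firefly luciferase in P. falciparum. RBC culture at 2% hematocrit, 0.1% parasitemia final, 37 C/5% CO2; decreased signal taken as growth inhibition.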
AMA1-RON2 inh = qHTS for Inhibitors of AMA1-RON; Towards Development of Antimalarial Drug Lead: Primary Screen; Plasmodium falciparum AMA1 (3D7) - RON2 peptide interaction; AlphaScreen AMA1-biotinylated RON2 peptide binding; Potency, µM (highest dose often 58.2 µM), without a hit: at the top dose activity change, negative = inhibition, usual class: inhibitors; actives 0.2% (n = 360,000); AID 720542, 2013;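 further: 0% = vehicle wells and -100% = peptide control; nearly all actives have a fitted effect of over 45% in size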
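AMA1 (3D7) with his tag at 25 nM final met compounds first, then biotinylated RON2 peptide at 25 nM; detection used donor plus acceptor beads, 10 µg/mL apiece, read by AlphaScreen after 30 min at room temperature.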
An asterisk follows results filed as active; ? = inconclusive; . = not tested or not shown; [ ] = dose if it differs, or a comment. The call rests on the fitted dose curve; in most records, active means well fitted curve in the direction sought with a large enough effect; inconclusive means small, poorly fitted or top-dose-only effect, or another doubt; inactive means no such curve, though single readings can be large; an effect the other way counts as inactive or inconclusive. Unless noted, on the % scale 0 is the no-effect control and ±100 the full control effect; potency means the concentration at half of the fitted maximal effect.

SMILES | AmpC no deterg | AmpC detergent | Pf growth 96h | HCV inhibitor | Pf growth 48h | AMA1-RON2 inh
O=C(CSc1ccc(-c2nc3ccccc3[nH]2)cn1)Nc1ccc2c(c1)OCCO2 | 0.562µM* | -2.7% | -24.7% | -14.7% | 34.9% | -1.6%
Cc1ccc2nc(-c3ccc(Cl)c(NC(=O)c4cccc([N+](=O)[O-])c4C)c3)oc2c1 | . | -1.6% | . | . | . | .
CN1CCC(=O)N([C@H](CSc2ccccc2)Cc2ccccc2)CC1 | 46.3% | -11.1% | ? | 19.3% | 1.2% | 0.8%
O=C(Nc1ccc(Br)c2cccnc12)c1cccc2ccccc12 | . | 22.1% | . | . | . | .
COc1ccc(CC(=O)N2CCN(C(=O)c3ccco3)CC2)cc1 | -16.2% | -7.9% | . | 3.8% | -0.5% | -1.9%
NC(=O)Cn1cnc(-c2ccccc2)c1 | -19.5% | -5.9% | ? | 1.0% | 7.0% | -12.7%
COc1ccc(S(=O)(=O)c2c(N)n(Cc3ccco3)c3nc4ccccc4nc23)cc1 | -35.4% | -0.6% | -15.3%[5.75 µM] | ? | ? | ?
ClC(Br)=C(n1cnc2ccccc21)n1cnc2ccccc21 | -9.2% | -2.7% | 2.9% | ? | 10.4µM* | -3.2%
O=C(NNC(=O)c1cc(OCC(F)(F)F)ccc1OCC(F)(F)F)c1cccc(C(F)(F)F)c1 | -8.8% | -1.5% | ? | ? | 14.7µM* | 35.2%
CCOc1ccc(Nc2nc(-c3cccc(Cl)c3)c3c(n2)-c2ccccc2OC3)cc1 | . | 0.5% | . | . | . | .
COc1ccc(NC(=O)N2CCc3c(sc4c3CCCC4)C2c2ccccc2OC)cc1 (stereo not drawn) | . | -7.8% | . | . | . | .
N#C/C(=C\c1cccc([N+](=O)[O-])c1)C(=O)NCc1ccc(Cl)cc1 | -35.9% | -8.3% | ? | -27.5% | ? | ?
COc1ccccc1CC(=O)Nc1ccc2[nH]ncc2c1 | -7.0% | -9.3% | -4.7% | -4.5% | 10.4µM* | -9.6%
CCOC(=O)C1=C(C)NC(C)=C(C(=O)OCC)C1c1sccc1C | 21.4% | -6.2% | 49.1% | -15.3% | 5.22µM* | 24.7%
CC1(C)Oc2ccc3ccc(=O)oc3c2/C(=C/Nc2cccc(O)c2)C1=O | -12.1% | 3.4% | 80.5% | ? | 13.1µM* | -15.0%
CCOC(=O)c1ccc(NC(=S)N2CCN(CCNC3=CC(=O)CC(C)(C)C3)CC2)cc1 | 149.0% | 0.6% | -18.2% | -12.6% | 0.0262µM* | -12.2%
O=C(COC(=O)c1ccc(O)cc1)Nc1cc(S(=O)(=O)N2CCOCC2)ccc1Cl | -24.7% | -12.2% | 4.65µM* | -6.9% | ? | 6.9%
COc1ccc(C(=O)Nc2ccc(Br)cc2F)cc1S(=O)(=O)N1CCCC1 | -5.0% | 0.0% | 10.4µM* | ? | ? | 2.7%
COc1ccc(OC)c(NC(=O)CSc2nnc(CNC(=O)c3ccco3)o2)c1 | -8.6% | -11.6% | 2.62µM* | 2.3% | . | 0.0%
COc1cccc(-n2ccnc2SCC(=O)Nc2cccc3ccccc23)c1 | . | 0.2% | . | . | . | .
COc1ccc(OC)c(N=Nc2c(O)c3ccccc3[nH]c2=O)c1 | . | . | . | ? | . | -19.8%
Cc1c(NC(=O)OCCNC(=O)Nc2ccccc2)sc(=S)n1C | -14.8% | 6.2% | 4.65µM* | 12.2% | 11.9% | -3.9%
Clc1ccc(Cn2cc(/C=N/n3cnnc3)c3ccccc32)cc1 | 33.3% | ? | -21.0% | 10µM* | ? | -3.4%
COC1C=CO[C@@]2(C)Oc3c(C)c(O)c4c(O)c(c5c(nc6cc(C)ccn65)c4c3C2=O)NC(=O)/C(C)=C\C=CC(C)C(O)[C@@H](C)C(O)C(C)[C@@H](OC(C)=O)C1C (stereo partly drawn) | . | . | 4.78µM* | . | 6.75µM* | .
O=S(=O)(c1cccc(C(F)(F)F)c1)N1CCC(Oc2ccc(-n3cnnn3)cc2)CC1 | . | 8.5% | . | . | . | .
SMILES | AmpC no deterg | AmpC detergent | Pf growth 96h | HCV inhibitor | Pf growth 48h | AMA1-RON2 inh
Cc1cc(C(=O)COC(=O)c2ccccc2Br)c(C)n1CC1CCCO1 (stereo not drawn) | 36.5% | 3.4% | 183.1% | ? | 61.6% | -9.3%
CC1=C(C(=O)Nc2cccnc2)C(c2ccc(Cl)cc2)n2nc(SCc3ccccc3)nc2N1 (stereo not drawn) | . | 5.3% | . | . | . | .
Cc1nn2c(N3CCCC3)cc(C(C)C)nc2c1-c1ccccc1 | -8.8% | -7.6% | 16.8% | 14.1µM* | -5.8% | 4.3%
CC(C)C[C@H](NC(=O)c1nc[nH]c1C(=O)NCC(=O)OCc1ccccc1)C(=O)OCc1ccccc1 | 2.2% | ? | ? | 30.6% | 4.65µM* | 172.1%
CCCCCn1c(=O)[nH]c2cc(C(=O)N3CCN(c4cccc(C(F)(F)F)c4)CC3)ccc2c1=O | . | 11.6% | . | . | . | .
O=C(Nc1cc(Cl)ccc1Cl)c1cc(S(=O)(=O)N2CCc3ccccc3C2)ccc1F | . | 3.9% | . | . | . | .
CCCCCCSc1ccc([C@H]2N[C@@](CC(C)C)(C(=O)OC)[C@H]3C(=O)N(C)C(=O)[C@@H]23)cc1OC | 217.6% | ? | 4.65µM* | 7.94µM* | 6.57µM* | -0.4%
O=C(CCCC1=NS(=O)(=O)c2ccccc2N1)N1CCN(c2ccccc2)CC1 | -15.1% | 5.9% | 205.1% | 2.4% | -20.2% | -2.1%
COc1cc([N+](=O)[O-])ccc1Nc1nc(C)cc(C)n1 | -26.7% | -0.6% | 9.28µM* | ? | 15.1% | -21.2%
Cc1sc(NC(=O)c2cc(-c3ccccc3)nc3ccccc23)c(C(N)=O)c1C | -15.3% | -10.0% | -16.1% | 12.6µM* | -65.1% | -6.6%
COc1ccc(S(=O)(=O)c2cc3cc(C(C)(C)C)cc(O)c3oc2=O)cc1 | . | -6.4% | . | . | . | .
CC(C)CCC(CCNCc1ccccn1)c1ccc2c(c1)OCO2 (stereo not drawn) | 35.4% | 5.1% | 10.4µM* | -17.2% | ? | 14.9%
COc1ccc(C(=O)NC2CCSc3ccccc32)cc1S(=O)(=O)N1CCOCC1 (stereo not drawn) | 154.4% | -7.3% | ? | -27.9% | 11.7µM* | 14.0%
COc1ccc(OC)c(CNC(=O)Cc2ccc(NC(=O)N3CCSc4ncccc43)cc2)c1 | . | -4.4% | . | . | . | .
CC(=O)NCCC(=O)Nc1cc(S(=O)(=O)N2CCOCC2)ccc1Oc1ccc(F)cc1 | 48.1% | ? | 0.4% | 15.3% | ? | 7.8%
Cc1ccc(-c2c(C(=O)N/N=C/C3CCCCC3)nnn2-c2nonc2N)cc1 | -22.2% | 3.1% | ? | 10.0% | ? | 78.8%
O=C(COC(=O)/C=C/c1cccc(C(F)(F)F)c1)NCc1ccccc1 | 7.94µM* | -13.7% | 13.0% | 12.0% | -1.2% | 2.6%
Cc1ccc(S(=O)(=O)N[C@@H](C)C(=O)N2CCC(C(=O)N3CCC[C@H]3C(=O)O)CC2)cc1 | -17.4% | 1.7% | . | 5.3% | -6.8% | 8.2%
